For 24 molecules, inhibition results are on record in PubChem BioAssay.

Values without a mark were called inactive. Some of the results follow. Calls of active or inactive are those of the source. Unless noted, no stated cut-off is given here; in the data, active means inhibition above about 25%; inactive means the rest.

The nature of assay [1]: growth loss of phage-infected E. coli expressing H. pylori AddAB, confirmation, AddAB inhibitor project, absorbance, E. coli V3065, T4 phage, triplicate (AID 488942;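 active means mean inhibition above a set limit taken from the earlier primary screen, cut at about 13% in these data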;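 further: higher means less bacterial growth since AddAB block lets phage replicate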). The conditions noted are these: OD, at 11.9 µM, hits give high values, T4 phage with gene 2 nonsense mutations.
Assay [2] is described as follows: growth loss of RecBCD+ E. coli with mutant T4 phage, counter-screen for AddAB inhibitor project, absorbance, V66 E. coli (AID 488955;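 active means mean inhibition above the mean of solvent-only control wells plus 3 SD, cut at about 4% in these data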;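 further: optical density read after an 18 h incubation at 37 °C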). The note with it: OD growth, at 11.9 µM, hits give high values. Background: The purpose of a counterscreen is to sort out artefacts and off-target activity.
Assay [3] in a line: bacterial viability inhibition counter-screen, confirmation, counter-screen for AddAB inhibitor project, absorbance (AID 488956). The note with it: absorbance (AddAB counterscreen), at 11.9 µM, hits give high values.
Assay [4] has as its target Serine protease HTRA1 (Homo sapiens) (UniProt Q92743). The assay is described as follows: HTRA1 protease inhibitors, retest, confirmation, biochemical, fluorescence polarization (AID 540248;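 active means mean inhibition over three repeats above a set limit taken from the earlier primary screen, cut at about 37% in these data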;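 further: 0% = HTRA1 with DMSO and 100% = wells lacking HTRA1; inhibitors block probe binding so polarization drops and inhibition rises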). The conditions noted are these: recombinant HTRA1, FP-rhodamine activity-based probe, at 5.96 µM, hits give high values. On the technique in general: In fluorescence polarisation assays a small probe gives low polarisation when free and higher when bound to something large.

Assay [5] in a line: growth loss of phage-infected RecBCD+ E. coli, confirmation, RecBCD inhibitor project, absorbance, E. coli V66, T4 gene 2 phage (AID 651982;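 active means mean inhibition over triplicates exceeding the hit threshold derived in the original primary screen, cut at about 11% in these data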). The conditions noted are these: E. coli V66 + T4 2- phage, growth OD; at 11.9 µM; hits give high values.
The nature of assay [6]: E. coli viability inhibition, counter-screen for RecBCD inhibitor project, absorbance, high throughput (AID 651983; in the data active means inhibition above about 20%;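 further: E. coli strain V66 grown with compound alone and no phage infection; 0% = bacteria with DMSO vehicle only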). The note with it: absorbance (OD) growth, at 11.9 µM, hits give high values.
Assay [7] is described as follows: growth loss of phage-infected AddAB-carrying E. coli, confirmation, counter-screen for RecBCD inhibitor project, absorbance, E. coli V3065, T4 phage (AID 651984;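 active means mean inhibition above the solvent-only control wells' mean plus 3 SD, cut at about 22% in these data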;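 further: higher means less bacterial growth from phage killing when AddAB is blocked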). The note with it: E. coli expressing H. pylori AddAB + T4 phage, OD growth; at 11.9 µM; hits give high values; gene 2 mutant T4, recBCD-deleted host.
Assay [8] has as its target Nuclear receptor coactivator 3 (Homo sapiens) (UniProt Q9Y6Q9). The assay is described as follows: SRC3 coactivator transcriptional activity inhibitors, confirmation, cell-based, luminescence, quadruplicate (AID 588792;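 active means mean inhibition over 43.08%, the solvent-only control mean plus 3 SD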;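 further: 0% = DMSO treated cells and 100% = gossypol at 36 µM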). The conditions noted are these: HEK293 GAL4-SRC3 luciferase reporter, at 3.6 µM, hits give high values.
The subject of assay [9] is transactivating tegument protein VP16 (Human herpesvirus 1), Gal4-VP16 luciferase reporter. The assay is described as follows: VP16 transactivation inhibitors, counter-screen for SRC3 inhibitor project, cell-based, luminescence, high throughput (AID 588794; in the data active means inhibition above about 30%). The note with it: mammalian cells, VP16-driven luciferase reporter luminescence; at 3.6 µM; hits give high values.
The target in assay [10] is Nuclear receptor coactivator 1 (Homo sapiens) (UniProt Q15788). Put plainly: SRC1 coactivator transcriptional activity inhibitors, confirmation, cell-based, luminescence, quadruplicate (AID 588820;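 active means mean inhibition above 46.68%, the untreated control wells mean plus 3 SD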;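 further: 0% = DMSO wells and 100% = gossypol 36 µM treated wells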). The note with it: HEK293 GAL4-SRC1 luciferase reporter, at 3.6 µM, hits give high values.
Sequence of Nuclear receptor coactivator 1 (Homo sapiens) (Q15788 whole entry, looked up, the tested form may be a part): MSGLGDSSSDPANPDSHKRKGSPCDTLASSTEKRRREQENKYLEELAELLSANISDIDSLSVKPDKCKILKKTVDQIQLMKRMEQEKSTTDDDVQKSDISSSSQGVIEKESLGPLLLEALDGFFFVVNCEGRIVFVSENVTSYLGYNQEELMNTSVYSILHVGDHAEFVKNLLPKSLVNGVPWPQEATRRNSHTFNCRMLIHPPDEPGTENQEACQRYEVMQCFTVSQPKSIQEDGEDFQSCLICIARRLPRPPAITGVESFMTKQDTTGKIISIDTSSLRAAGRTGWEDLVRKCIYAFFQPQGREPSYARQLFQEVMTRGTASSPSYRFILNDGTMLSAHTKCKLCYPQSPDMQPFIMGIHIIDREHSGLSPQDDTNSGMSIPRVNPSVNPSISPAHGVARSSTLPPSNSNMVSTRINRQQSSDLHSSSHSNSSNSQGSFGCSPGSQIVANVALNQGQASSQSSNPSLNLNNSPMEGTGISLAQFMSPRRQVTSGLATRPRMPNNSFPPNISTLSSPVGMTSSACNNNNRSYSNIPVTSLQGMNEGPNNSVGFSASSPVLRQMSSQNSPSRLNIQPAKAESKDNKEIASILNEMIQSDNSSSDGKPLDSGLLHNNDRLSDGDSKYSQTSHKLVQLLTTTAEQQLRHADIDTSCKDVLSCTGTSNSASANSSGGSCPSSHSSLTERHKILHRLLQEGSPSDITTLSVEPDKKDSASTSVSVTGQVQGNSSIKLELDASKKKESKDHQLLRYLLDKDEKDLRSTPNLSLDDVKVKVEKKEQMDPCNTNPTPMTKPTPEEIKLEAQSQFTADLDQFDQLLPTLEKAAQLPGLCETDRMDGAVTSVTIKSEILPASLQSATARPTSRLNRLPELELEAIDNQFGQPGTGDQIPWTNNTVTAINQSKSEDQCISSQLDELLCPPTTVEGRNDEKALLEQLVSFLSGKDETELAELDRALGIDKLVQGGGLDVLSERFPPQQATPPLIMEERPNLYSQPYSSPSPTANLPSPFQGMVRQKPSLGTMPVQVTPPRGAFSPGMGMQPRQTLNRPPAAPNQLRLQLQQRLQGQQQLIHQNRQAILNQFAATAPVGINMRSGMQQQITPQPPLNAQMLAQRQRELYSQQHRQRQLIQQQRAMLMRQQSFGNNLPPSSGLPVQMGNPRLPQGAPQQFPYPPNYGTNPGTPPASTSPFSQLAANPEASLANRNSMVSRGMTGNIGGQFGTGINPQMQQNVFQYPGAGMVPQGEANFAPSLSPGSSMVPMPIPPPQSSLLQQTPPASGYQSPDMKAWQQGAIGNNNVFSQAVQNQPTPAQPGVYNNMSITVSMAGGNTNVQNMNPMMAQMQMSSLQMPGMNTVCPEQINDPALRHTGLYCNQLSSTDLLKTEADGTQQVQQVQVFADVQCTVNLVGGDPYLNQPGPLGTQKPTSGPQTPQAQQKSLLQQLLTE
Assay [11] in a line: VP16 transactivation inhibitors, counter-screen for SRC1 inhibitor project, cell-based, luminescence, high throughput (AID 588824). The conditions noted are these: cell-based VP16 transactivation luciferase luminescence; at 3.6 µM; hits give high values.
Assay [12] concerns the target Platelet-activating factor acetylhydrolase IB subunit alpha1 (Homo sapiens) (UniProt Q15102). The assay is described as follows: PAFAH1B3 enzyme inhibitors, confirmation, biochemical, fluorescence polarization, human (AID 493032;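 active means average inhibition over triplicate runs above the hit cutoff set in the earlier primary screen, cut at about 25% in these data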;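 further: 0% = enzyme with DMSO and 100% = wells lacking PAFAH1B3 protein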). The conditions noted are these: recombinant PAFAH1B3, FP-Rh activity-based probe, at 3.39 µM, hits give high values.

Sequence of Platelet-activating factor acetylhydrolase IB subunit alpha1 (Homo sapiens) (Q15102 whole entry, looked up): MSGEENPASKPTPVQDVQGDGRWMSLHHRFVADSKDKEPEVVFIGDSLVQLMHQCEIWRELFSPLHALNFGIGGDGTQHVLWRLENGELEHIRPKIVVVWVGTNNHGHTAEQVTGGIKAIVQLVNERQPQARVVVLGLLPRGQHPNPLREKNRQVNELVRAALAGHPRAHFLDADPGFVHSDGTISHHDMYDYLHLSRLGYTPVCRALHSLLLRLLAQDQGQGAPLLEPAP
Sequence of Nuclear receptor coactivator 3 (Homo sapiens) (Q9Y6Q9 whole entry, looked up, the tested form may be a part): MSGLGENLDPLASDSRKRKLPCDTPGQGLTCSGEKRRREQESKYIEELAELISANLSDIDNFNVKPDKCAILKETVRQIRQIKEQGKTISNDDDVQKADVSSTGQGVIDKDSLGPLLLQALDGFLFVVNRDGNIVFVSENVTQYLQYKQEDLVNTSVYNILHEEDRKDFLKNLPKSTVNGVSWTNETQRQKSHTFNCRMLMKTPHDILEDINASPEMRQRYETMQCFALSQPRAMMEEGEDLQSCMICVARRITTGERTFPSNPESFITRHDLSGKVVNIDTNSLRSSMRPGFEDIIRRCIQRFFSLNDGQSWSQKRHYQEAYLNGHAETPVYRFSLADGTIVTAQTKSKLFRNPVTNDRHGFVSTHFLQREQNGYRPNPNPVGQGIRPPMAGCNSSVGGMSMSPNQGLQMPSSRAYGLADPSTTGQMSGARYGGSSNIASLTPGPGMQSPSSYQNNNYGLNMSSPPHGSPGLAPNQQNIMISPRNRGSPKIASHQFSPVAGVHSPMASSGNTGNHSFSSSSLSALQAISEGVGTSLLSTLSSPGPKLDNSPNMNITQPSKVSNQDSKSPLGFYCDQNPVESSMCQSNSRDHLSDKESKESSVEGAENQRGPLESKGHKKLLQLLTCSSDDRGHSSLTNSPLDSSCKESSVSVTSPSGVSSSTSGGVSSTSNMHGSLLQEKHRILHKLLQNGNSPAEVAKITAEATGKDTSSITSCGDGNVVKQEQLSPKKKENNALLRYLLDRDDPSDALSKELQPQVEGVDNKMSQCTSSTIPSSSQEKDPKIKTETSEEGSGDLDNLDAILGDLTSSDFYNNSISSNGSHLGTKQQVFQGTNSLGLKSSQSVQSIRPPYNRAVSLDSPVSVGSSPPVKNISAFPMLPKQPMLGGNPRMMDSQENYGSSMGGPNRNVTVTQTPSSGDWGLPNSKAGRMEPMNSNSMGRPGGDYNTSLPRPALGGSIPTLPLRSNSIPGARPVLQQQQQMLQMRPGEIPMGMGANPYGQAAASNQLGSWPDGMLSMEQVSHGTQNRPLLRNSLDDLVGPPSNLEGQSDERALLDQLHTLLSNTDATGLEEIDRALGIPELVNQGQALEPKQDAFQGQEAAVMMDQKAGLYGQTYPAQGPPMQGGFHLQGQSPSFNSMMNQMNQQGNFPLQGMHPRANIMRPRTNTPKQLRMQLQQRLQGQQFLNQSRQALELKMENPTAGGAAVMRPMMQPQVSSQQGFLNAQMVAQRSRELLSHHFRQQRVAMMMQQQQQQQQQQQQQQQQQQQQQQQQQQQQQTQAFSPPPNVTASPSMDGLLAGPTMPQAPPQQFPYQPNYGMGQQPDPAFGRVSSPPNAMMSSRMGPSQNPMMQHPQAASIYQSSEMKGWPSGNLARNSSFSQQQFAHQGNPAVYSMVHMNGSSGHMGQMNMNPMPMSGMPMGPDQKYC

In general, inhibition refers to the change of the read-out against control, counted positive when it falls. For `CC1=C(C(=O)OCc2ccccc2)C(c2ccco2)n2ncnc2N1` (stereo unspecified), the inhibition in assay [1] was 0.55%; in assay [2], 0.26%; in assay [3], -3.83%.
`CSC(=S)N/N=C/c1c[nH]c2ccccc12`: the inhibition is 24.2% (active) in [1], 11.8% (active) in assay [2], 29.5% (active) in assay [3] and 33.3% in [4].
As to `O=C(CN1CCN(S(=O)(=O)c2cc(Cl)ccc2Cl)CC1)c1ccc(O)c(O)c1`, the inhibition in assay [4] was 45.3% (active).
For the molecule `O=[N+]([O-])c1ccc(N=Cc2c(O)ccc3ccccc23)cc1`, the inhibition is -0.99% in [1], -2.02% in assay [2] and -4.22% in [3].
Take `O=C(CSc1ccc(-c2ccccn2)nn1)Nc1ccccc1`: the inhibition was 5.71% in assay [1]; 6.8% (active) in [2]; 5% in [3]; 2.01% in assay [5]; 1.79% in [6]; 11.1% in [7].
On to `CC1CCCN(C(=O)c2ccc3c(c2)C(=O)N(CCC2=CCCCC2)C3=O)C1` (stereo unspecified), for which the figures for the inhibition in assay [1], in [2] and in [3] were -4.68%, -0.96% and -2.15%, respectively.
As for `Cc1cn(C2C=CC(CO)O2)c(=O)[nH]c1=O` (stereo unspecified), the inhibition in assay [1] was 83.8% (active); in assay [2], 6.53% (active); in assay [3] it was 42.2% (active); in assay [5], 14.1% (active); in assay [6], 8.16%; in assay [7] it was 54.6% (active).
For the molecule `Nc1nonc1-n1nnc(C(=O)N/N=C/c2cc(Br)ccc2O)c1CSC1=NCCS1`, the inhibition in assay [1] was 14.2% (active); in assay [2], 16% (active); in assay [3], 9.73%; in assay [8] it was 42.7%; in assay [9] it was 34.5% (active); in assay [10], 41%. Also, the inhibition in assay [11] is 33.4% (active); in [5], 6.91%; in assay [6] it was 9.92%; in assay [7] it was 10.8%.
As for `Cc1cc(-c2csc(N)n2)c(C)n1Cc1ccccc1`, the inhibition in assay [4] is 30.6%.
Regarding `COc1ccc(C(=O)COC(=O)c2ccc([N+](=O)[O-])s2)cc1OC`, the inhibition in [12] was 13.3%.
Regarding `O=C1c2ccccc2NC(c2ccc(-c3cccc(Cl)c3)o2)N1O` (stereo unspecified), the inhibition in assay [1] was 17.5% (active); in assay [2], 18.4% (active); in assay [3] it was 13.2%; in assay [5], 13.7% (active); in [6] it was 16.7%; in assay [7] it was 18.9%.
For the molecule `CN1C(c2ccc(F)cc2)=CS/C1=C(/C#N)c1nnc2n1-c1ccccc1SC2`, in [12], the inhibition was 20.9%.
In the case of `O=C1CCC(=O)N(O)CCCCCNC(=O)CCC(=O)N(O)CCCCCNC(=O)CCC(=O)N(O)CCCCCN1`, the inhibition was 31% (active) in [1]; 24.5% (active) in assay [2]; 17.4% in assay [3]; 19.5% (active) in [5]; 25% (active) in [6]; 29.4% (active) in assay [7].
As for `O=C(N/N=C/c1ccc(O)c(O)c1)C1c2ccccc2Oc2ccccc21`, the inhibition in assay [4] is 76.6% (active).
Regarding `Cc1cccc(NC(=O)Cn2cc(C(=O)c3ccco3)c3ccccc32)c1`, the inhibition in assay [1] is 14.9% (active); in assay [2], 10.9% (active); in [3], 11.8%; in [5] it was 6.82%; in assay [6] it was 11.3%; in assay [7], 7.23%.
Regarding `CC[C@H]1OC(=O)[C@H](C)[C@@H](O[C@H]2C[C@@](C)(OC)[C@@H](O)[C@H](C)O2)[C@H](C)[C@@H](O[C@@H]2O[C@H](C)C[C@H](N(C)C)[C@H]2O)[C@](C)(O)C[C@@H](C)[C@@H]2N[C@@H](COCCOC)O[C@H]([C@H]2C)[C@]1(C)O`, the inhibition was 62.5% (active) in assay [1]; 41% (active) in assay [2]; 37.2% (active) in [3]; 33.9% (active) in assay [5]; 34.4% (active) in [6]; 42.6% (active) in [7].
Regarding `C=CCNC(=O)c1cc(-c2ccccc2O)on1`, the inhibition in [1] is -1.87%; in [2] it was 1.86%; in assay [3], 0.32%.
Consider `COc1ccc(C2=Nn3c(nnc3-c3ccccc3OC)SC2)cc1OC1CCCC1`, for which the inhibition in assay [12] was 35.2% (active).
As for `O=C(NCC1CCCO1)C(C(=O)c1ccccc1)n1cc(Cl)ccc1=O` (stereo unspecified), the inhibition in assay [1] was -2.76%; in [2] it was -0.21%; in [3] it was -1.24%.
For `CN1CCN(c2cc3c(cc2F)c(=O)c(C(=O)O)cn3CCF)CC1`, the inhibition in assay [1] was 103% (active); in assay [2], 102% (active); in [3], 103% (active); in assay [5] it was 103% (active); in assay [6], 103% (active); in [7], 102% (active).
As for `COc1cccc(Cn2cc(/C=N/NC(=O)c3cc(O)cc(O)c3)c3ccccc32)c1`, in assay [12], the inhibition is 17.6%.
Same read-out and setting: next, `Cc1ccc(C)c(NC(=O)NNC(=O)c2ccc3ccccc3c2O)c1`: 40.5% (active).
Take `CC(=O)N(O)CCCCCNC(=O)CCC(=O)N(O)CCCCCNC(=O)CCC(=O)N(O)CCCCCNC(=O)CCC(=O)O`: the inhibition in assay [1] is 13.8% (active); in assay [2], 14.4% (active); in [3], 2.8%; in assay [5] it was 7.53%; in [6] it was 11.4%; in assay [7], 12.5%.
Take `COC(=O)N/N=C/c1c[n+]([O-])c2ccccc2[n+]1[O-]`: the inhibition in assay [1] was 94.5% (active); in assay [2], 27.4% (active); in assay [3], 83.4% (active); in [5], 23.1% (active); in assay [6], 28% (active); in [7], 91.8% (active).
